# In PubChem BioAssay (Tox21):
# Values joined by “and” are separate entries in the source; they are usually repeats but may differ in a detail not shown here. Equal values may be shown once. Results filed as inconclusive are left out. A call without a number means that no potency is given here. Where a structure was tested more than once in an assay, its records may differ in their call. Active and inactive are the calls of the source. Unless noted, calls follow the shape of the dose curve; as a rule, active = well fitted curve in the direction sought with a large enough effect in the repeat runs; inconclusive = weak or mixed curves; inactive = no such curve, though single readings can be large; an effect the other way counts as inactive or inconclusive.
# What was measured:
# [1] = qHTS assay to identify small molecule antagonists of the thyroid receptor (TR) signaling pathway - cell viability counter screen (AID 743064); also: nearly all actives have a fitted effect of over 50% in size; also: potency is read from the fitted curve at half-maximal effect
# Method in brief: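 GH3.TRE-Luc cells, 4 h pre-plating; cpd + T3 1 nM final; 37 °C 23.5 h; CellTiter-Fluor 30 min; fluorescence read.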
# [2] = tested on: thyroid hormone receptor (rat, GH3 cells); experiment: qHTS assay to identify small molecule agonists of the thyroid receptor (TR) signaling pathway (AID 743066; calls by dose curve)
# [3] = biological target: Estrogen receptor (Homo sapiens) (UniProt P03372); experiment: qHTS assay to identify small molecule antagonists of the estrogen receptor alpha (ER-alpha) signaling pathway (AID 743069; active = well fitted curve in the direction sought with a large enough effect in the signal ratio in the repeat runs, not every such curve was filed as active; the % refers to the signal ratio; also: potency is read from the fitted curve at half-maximal effect)
# Estrogen receptor (Homo sapiens), sequence (P03372 whole entry, looked up): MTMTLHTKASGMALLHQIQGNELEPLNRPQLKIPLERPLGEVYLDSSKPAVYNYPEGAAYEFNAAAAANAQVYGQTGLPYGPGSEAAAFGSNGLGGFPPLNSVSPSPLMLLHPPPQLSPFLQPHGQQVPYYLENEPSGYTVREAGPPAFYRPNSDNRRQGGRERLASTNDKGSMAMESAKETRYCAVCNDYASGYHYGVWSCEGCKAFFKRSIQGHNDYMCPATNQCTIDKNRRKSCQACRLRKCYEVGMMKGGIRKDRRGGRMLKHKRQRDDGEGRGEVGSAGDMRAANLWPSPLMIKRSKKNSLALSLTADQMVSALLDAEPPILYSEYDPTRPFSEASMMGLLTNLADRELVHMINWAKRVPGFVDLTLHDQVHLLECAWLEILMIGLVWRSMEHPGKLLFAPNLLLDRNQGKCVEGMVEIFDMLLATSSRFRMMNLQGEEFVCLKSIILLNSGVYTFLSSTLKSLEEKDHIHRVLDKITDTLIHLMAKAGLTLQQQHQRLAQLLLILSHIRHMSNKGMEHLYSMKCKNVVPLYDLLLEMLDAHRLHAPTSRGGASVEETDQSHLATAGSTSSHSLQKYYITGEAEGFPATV
# Method in brief: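 Beta-lactamase FRET fluorescence is read after 2 hr at room temperature with LiveBLAzer B/G substrate. Before that, ER-alpha-bla HEK293 cells sit 4 hr after plating, then receive compound plus 17beta-estradiol and incubate 18 hr at 37C.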
# [4] = qHTS assay to identify small molecule antagonists of the estrogen receptor alpha (ER-alpha) signaling pathway - cell viability counter screen (AID 743074; calls by dose curve;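 also: HEK293 cells carrying ER-alpha-UAS-bla reporter stimulated with 17beta-estradiol; nearly all actives have a fitted effect of over 45% in size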)
# [5] = biological target: Estrogen receptor (Homo sapiens) (UniProt P03372); experiment: qHTS assay to identify small molecule agonists of the estrogen receptor alpha (ER-alpha) signaling pathway (AID 743075; calls by dose curve;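 also: HEK293 GripTite cells with ER-alpha and UAS-driven beta-lactamase reporter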)
# [6] = biological target: Estrogen receptor (Homo sapiens) (UniProt P03372); experiment: qHTS assay to identify small molecule agonists of the estrogen receptor alpha (ER-alpha) signaling pathway using the BG1 cell line (AID 743079); settings: BG1Luc4E2 cells, ERE-luciferase agonist, 22 h; for activation: at 70.3 µM (top of the series); also: potency is read from the fitted curve at half-maximal effect; as to all read-outs here: nearly all actives have a fitted effect of over 20% in size
# [7] = qHTS assay to identify small molecule antagonists of the estrogen receptor alpha (ER-alpha) signaling pathway using the BG1 cell line (AID 743080; calls by dose curve;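 also: BG1 cells stimulated with 17beta-estradiol alongside compound; nearly all actives have a fitted effect of over 25% in size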; also: potency is read from the fitted curve at half-maximal effect)
# Method in brief: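 Endogenous full-length ER-alpha in BG1-Luc-4E2 cells drives a stably integrated 4×ERE luciferase gene; compounds were tested against 17beta-estradiol over 21.5 h, with luminescence and multiplexed viability fluorescence recorded.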
# [8] = qHTS assay to identify small molecule antagonists of the estrogen receptor alpha (ER-alpha) signaling pathway using the BG1 cell line - cell viability counter screen (AID 743081);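 also: compound given together with 17beta-estradiol as the ER stimulus; nearly all actives have a fitted effect of over 45% in size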
# [9] = biological target: Aromatase (Homo sapiens) (UniProt P11511); experiment: qHTS assay to identify aromatase inhibitors (AID 743083); also: nearly all actives have a fitted effect of over 55% in size; also: potency is read from the fitted curve at half-maximal effect
# Aromatase (Homo sapiens), sequence (P11511 whole entry, looked up): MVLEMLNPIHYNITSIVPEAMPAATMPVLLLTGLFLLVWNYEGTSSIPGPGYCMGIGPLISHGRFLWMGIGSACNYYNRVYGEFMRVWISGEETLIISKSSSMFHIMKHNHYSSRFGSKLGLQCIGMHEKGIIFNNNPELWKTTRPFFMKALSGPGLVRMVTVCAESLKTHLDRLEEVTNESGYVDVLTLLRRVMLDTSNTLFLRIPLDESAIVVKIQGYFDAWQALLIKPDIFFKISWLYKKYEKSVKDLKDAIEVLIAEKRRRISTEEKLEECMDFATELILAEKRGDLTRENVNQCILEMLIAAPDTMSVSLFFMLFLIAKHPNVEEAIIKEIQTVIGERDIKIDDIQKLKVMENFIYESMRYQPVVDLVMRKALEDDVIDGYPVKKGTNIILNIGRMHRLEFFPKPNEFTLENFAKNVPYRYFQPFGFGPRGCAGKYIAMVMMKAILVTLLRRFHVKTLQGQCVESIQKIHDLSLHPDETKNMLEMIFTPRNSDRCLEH
# [10] = qHTS assay to identify aromatase inhibitors - cell viability counter screen (AID 743084);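 also: cells stimulated with testosterone during compound exposure; nearly all actives have a fitted effect of over 55% in size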; also: potency is read from the fitted curve at half-maximal effect
# [11] = qHTS assay to identify small molecule that activate the aryl hydrocarbon receptor (AhR) signaling pathway - cell viability counter screen (AID 743086);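 also: HepG2 liver cells carrying the AhR DRE luciferase reporter; nearly all actives have a fitted effect of over 45% in size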
# Method in brief: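 HepG2-AhR-luc (HG2L7.5c1) cells, 4000/well, treated 24 h at 37 C with compound; viability measured as CellTiter-Fluor fluorescence after 30 min in the same wells as the luciferase read.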
# [12] = biological target: Peroxisome proliferator-activated receptor gamma (Homo sapiens) (UniProt P37231); experiment: qHTS assay to identify small molecule agonists of the peroxisome proliferator-activated receptor gamma (PPARg) signaling pathway (AID 743094; active = well fitted activation curve with a large enough effect in the signal ratio in the repeat runs, not every such curve was filed as active; the % refers to the signal ratio)
# Peroxisome proliferator-activated receptor gamma (Homo sapiens), sequence (P37231 whole entry, looked up): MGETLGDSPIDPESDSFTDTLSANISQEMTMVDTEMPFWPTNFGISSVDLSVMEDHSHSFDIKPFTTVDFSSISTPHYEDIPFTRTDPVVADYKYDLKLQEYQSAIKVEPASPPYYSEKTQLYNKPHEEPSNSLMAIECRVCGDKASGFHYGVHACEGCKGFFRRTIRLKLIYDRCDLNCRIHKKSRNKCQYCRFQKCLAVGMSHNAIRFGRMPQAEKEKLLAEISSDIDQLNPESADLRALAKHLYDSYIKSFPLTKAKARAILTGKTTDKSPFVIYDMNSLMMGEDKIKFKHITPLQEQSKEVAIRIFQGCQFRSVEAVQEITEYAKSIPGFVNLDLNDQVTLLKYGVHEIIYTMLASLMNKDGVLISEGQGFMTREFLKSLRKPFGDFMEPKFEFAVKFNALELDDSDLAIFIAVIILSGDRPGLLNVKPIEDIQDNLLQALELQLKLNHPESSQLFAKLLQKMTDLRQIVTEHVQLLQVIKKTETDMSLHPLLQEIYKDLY
# Method in brief: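 Cell-based bla reporter, HEK293H background, PPARg-driven UAS. Pre-incubation 5 h, 37C, 5% CO2. Compound 17 h, 37C. Substrate 1 h RT; fluorescence.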
# [13] = qHTS assay to identify small molecule antagonists of the peroxisome proliferator-activated receptor gamma (PPARg) signaling pathway - cell viability counter screen (AID 743194); settings: Potency: co-treated with 50 nM rosiglitazone; also: nearly all actives have a fitted effect of over 55% in size
# Method in brief: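 Cytotoxicity counter screen in PPARg-bla HEK293H cells, same wells as reporter assay. Compounds plus 50 nM rosiglitazone (final) for 17 h at 37 C, then viability read by CellTiter-Glo luminescence.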
# [14] = qHTS assay for small molecule agonists of the antioxidant response element (ARE) signaling pathway - cell viability counter screen (AID 743203; calls by dose curve; also: nearly all actives have a fitted effect of over 55% in size)
# Method in brief: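 Measured in the same wells as the beta-lactamase ARE reporter, this read-out is CellTiter-Glo luminescence from HepG2 ARE-bla cells given compounds for 16 hrs.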
# [15] = qHTS assay for small molecule activators of the heat shock response signaling pathway - cell viability counter screen (AID 743209); also: nearly all actives have a fitted effect of over 50% in size
# Method in brief: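 Same-well multiplex: after 2.5 h room-temperature incubation with LiveBLAzer B/G substrate and fluorescence reading, CellTiter-Glo reagent was added to HSE-bla HeLa cells that had received compound for 5 h at 37 C; luminescence read after 30 min.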
# [16] = qHTS assay for small molecule activators of the heat shock response signaling pathway (AID 743210; active = well fitted activation curve with a large enough effect in the signal ratio in the repeat runs, with a control signal flat, not every such curve was filed as active; the % refers to the signal ratio;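 also: HeLa cells with beta-lactamase reporter driven by heat shock elements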)
# Method in brief: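 Beta-lactamase reporter read-out: FRET substrate fluorescence after 2.5 h at RT, following 5 h compound treatment at 37 C of HeLa cells carrying HSE-driven bla reporter; quantitative HTS format.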
# [17] = qHTS assay to identify small molecule antagonists of the thyroid receptor (TR) signaling pathway (AID 743065); also: nearly all actives have a fitted effect of over 55% in size
# Method in brief: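 GH3.TRE-Luc rat pituitary cells (two TREs driving luciferase) were dosed with compound, then stimulated with 1 nM T3 (final) for 23.5 h at 37 C. ONE-Glo luminescence was the read-out, with CellTiter-Fluor fluorescence as the cytotoxicity counter-screen.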
# [18] = biological target: Aryl hydrocarbon receptor (Homo sapiens) (UniProt P35869); experiment: qHTS assay to identify small molecule that activate the aryl hydrocarbon receptor (AhR) signaling pathway (AID 743085);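 also: HG2L7.5c1 human HepG2 liver cells with stably integrated DRE-driven firefly reporter; nearly all actives have a fitted effect of over 15% in size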
# Aryl hydrocarbon receptor (Homo sapiens), sequence (P35869 whole entry, looked up): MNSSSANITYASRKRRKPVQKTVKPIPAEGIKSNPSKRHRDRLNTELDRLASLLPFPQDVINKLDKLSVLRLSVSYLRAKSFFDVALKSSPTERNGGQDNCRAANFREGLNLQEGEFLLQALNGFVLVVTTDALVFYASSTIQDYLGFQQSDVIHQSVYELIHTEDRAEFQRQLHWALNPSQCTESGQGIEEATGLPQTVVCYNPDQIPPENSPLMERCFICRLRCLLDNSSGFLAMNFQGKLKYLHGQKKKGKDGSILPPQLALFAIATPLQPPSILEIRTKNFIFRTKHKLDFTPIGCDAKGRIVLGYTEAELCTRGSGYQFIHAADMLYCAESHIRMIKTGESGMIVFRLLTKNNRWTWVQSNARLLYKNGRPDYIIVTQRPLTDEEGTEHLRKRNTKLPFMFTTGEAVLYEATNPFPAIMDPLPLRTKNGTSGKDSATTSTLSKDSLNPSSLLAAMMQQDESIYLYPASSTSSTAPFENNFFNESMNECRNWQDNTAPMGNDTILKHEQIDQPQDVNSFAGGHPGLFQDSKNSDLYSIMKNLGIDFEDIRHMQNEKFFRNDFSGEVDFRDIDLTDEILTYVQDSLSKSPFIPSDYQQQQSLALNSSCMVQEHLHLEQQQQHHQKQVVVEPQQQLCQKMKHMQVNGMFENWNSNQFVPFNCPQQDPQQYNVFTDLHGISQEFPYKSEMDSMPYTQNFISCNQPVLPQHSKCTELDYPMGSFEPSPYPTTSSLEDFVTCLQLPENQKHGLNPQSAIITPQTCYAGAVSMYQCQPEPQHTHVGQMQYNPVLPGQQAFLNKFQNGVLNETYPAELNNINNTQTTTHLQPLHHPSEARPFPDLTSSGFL
# Method in brief: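 Luminescence read-out: ONE-Glo reagent, 30 min at room temperature, in HG2L7.5c1 HepG2 reporter cells treated 24 h at 37C. Viability was measured beforehand by CellTiter-Fluor fluorescence after 30 min at 37C.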
# [19] = biological target: Peroxisome proliferator-activated receptor gamma (Homo sapiens) (UniProt P37231); experiment: qHTS assay to identify small molecule antagonists of the peroxisome proliferator-activated receptor gamma (PPARg) signaling pathway (AID 743191; calls by dose curve; also: nearly all actives have a fitted effect of over 30% in size)
# Method in brief: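 GeneBLAzer PPARg UAS-bla HEK293H cells, 5 h post-plating, exposed to compounds 17 h at 37C. LiveBLAzer B/G FRET substrate added for 1 h at room temperature; beta-lactamase reporter read by fluorescence intensity.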
# [20] = qHTS assay for small molecule agonists of the antioxidant response element (ARE) signaling pathway (AID 743202; active = well fitted activation curve with a large enough effect in the signal ratio in the repeat runs, not every such curve was filed as active; the % refers to the signal ratio; also: potency is read from the fitted curve at half-maximal effect)
# Method in brief: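 HepG2 ARE-bla reporter line, 2,000 cells/well; 5 h preincubation 37 C/5% CO2; compound (DMSO) 16 h 37 C; B/G FRET substrate 2 h RT; fluorescence intensity.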
structure (smiles),measurement,setting,value
C=C(C)[C@@H]1CC=C(C=O)CC1,Potency,[1],inactive
same,Potency,[2],inactive
same,Potency,[3],inactive
same,outcome,[4],inactive
same,Potency,[5],inactive
same,activation,[6],3.7% (inactive)
same,Potency,[7],inactive
same,Potency,[8],inactive
same,Potency,[9],inactive
same,Potency,[10],inactive
same,outcome,[11],inactive
same,outcome,[12],inactive
same,Potency,[13],inactive
same,Potency,[14],inactive
same,Potency,[15],inactive
same,outcome,[16],inactive
CCOC(=O)/C=C(C)/C=C/C[C@@H](C)CCCC(C)C,Potency,[1],inactive
same,Potency,[17],inactive
same,Potency,[3],inactive and 24.5 µM [inhibitor] (active)
same,outcome,[4],inactive
same,Potency,[5],inactive
same,activation,[6],19.2% (inactive) and -9.9% (inactive)
same,Potency,[7],inactive
same,Potency,[8],inactive
same,Potency,[9],inactive
same,Potency,[10],inactive
same,outcome,[11],inactive
same,outcome,[12],inactive
CCOP(=O)(N=C1SCCS1)OCC,Potency,[1],inactive
same,Potency,[2],inactive
same,Potency,[3],inactive
same,outcome,[4],inactive
same,Potency,[5],inactive
same,activation,[6],-3.11% (inactive)
same,Potency,[7],inactive
same,Potency,[8],inactive
same,Potency,[9],inactive
same,Potency,[10],inactive
same,Potency,[18],inactive
same,outcome,[11],inactive
same,outcome,[12],inactive
same,Potency,[19],inactive
same,Potency,[13],inactive
same,Potency,[20],inactive
same,Potency,[14],inactive
same,outcome,[16],inactive
CN(N=O)C(N)=O,Potency,[1],inactive
same,Potency,[17],inactive
same,Potency,[2],inactive
same,Potency,[8],inactive
same,Potency,[9],inactive
same,Potency,[10],inactive
same,Potency,[18],inactive
same,outcome,[11],inactive
same,outcome,[12],inactive
same,Potency,[19],inactive
same,Potency,[13],inactive
same,Potency,[20],inactive
same,Potency,[14],inactive
same,Potency,[15],inactive
CCC#N,Potency,[1],inactive
same,Potency,[17],inactive
same,Potency,[2],inactive
same,Potency,[8],inactive
same,outcome,[11],inactive
same,Potency,[13],inactive
same,Potency,[20],inactive
same,Potency,[14],inactive
same,Potency,[15],inactive
same,outcome,[16],inactive
CCOP(=S)(OCC)Oc1cc(-c2ccccc2)on1,Potency,[1],inactive
same,Potency,[2],inactive
same,Potency,[3],inactive
same,outcome,[4],inactive
same,Potency,[5],inactive
same,Potency,[6],68.6 µM (active)
same,Potency,[8],inactive
same,Potency,[9],inactive
same,Potency,[10],inactive
same,outcome,[11],inactive
same,Potency,[19],inactive
same,Potency,[14],inactive
same,Potency,[15],inactive
same,outcome,[16],inactive
OCCSCSCCO,Potency,[1],inactive
same,Potency,[2],inactive
same,Potency,[3],inactive
same,outcome,[4],inactive
same,Potency,[5],inactive
same,activation,[6],-2.71% (inactive)
same,Potency,[7],inactive
same,Potency,[8],inactive
same,Potency,[9],inactive
same,Potency,[10],inactive
same,Potency,[18],inactive
same,outcome,[11],inactive
same,outcome,[12],inactive
same,Potency,[19],inactive
same,Potency,[13],inactive
same,Potency,[20],inactive
same,Potency,[14],inactive
same,Potency,[15],inactive
same,outcome,[16],inactive
CC1=C(C(=O)Nc2ccccc2)S(=O)(=O)CCO1,Potency,[1],30.6 µM (active)
same,Potency,[2],inactive
same,Potency,[3],inactive
same,outcome,[4],inactive
same,Potency,[5],inactive
same,Potency,[7],76.9 µM (active)
same,Potency,[8],inactive
same,Potency,[9],48.5 µM (active)
same,Potency,[10],30.6 µM (active)
same,Potency,[18],inactive
same,outcome,[11],inactive
same,Potency,[20],1.93 µM (active)
same,Potency,[14],inactive
CCOC(=O)CP(=O)(OCC)OCC,Potency,[1],inactive
same,Potency,[2],inactive
same,Potency,[3],inactive
same,outcome,[4],inactive
same,Potency,[5],inactive
same,Potency,[7],inactive
same,Potency,[8],inactive
same,Potency,[9],inactive
same,Potency,[10],inactive
same,Potency,[18],inactive
same,outcome,[11],inactive
same,outcome,[12],inactive
same,Potency,[13],inactive
same,Potency,[14],inactive
same,Potency,[15],inactive
same,outcome,[16],inactive
